Screening data deposited in PubChem BioAssay by The Scripps Research Institute Molecular Screening Center.
TTR transcr act: TTR transcription activation, primary screen; actives 1.3% (n = 92,000); SH-SY5Y TTR promoter Gaussia luciferase, luminescence; 100% = recombinant luciferase protein wells; activation, % at 16.7 µM; AID 1117267;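 active means activation above the mean of all tested compounds plus 3 SD, cut at about 9.5% in these data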;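 further: cells exposed to compounds for one day before reading; 0% = median of all test compound wells on the plate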
TTR inh HuH7: HuH7 TTR transcription inhibition, counter-screen | actives 4% (n = 1,100) | HuH7 TTR promoter-Gaussia luciferase reporter, luminescence | inhibition, % at 16.7 µM | shares compounds with TTR transcr act;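 active means average inhibition above the solvent-only control wells' mean plus 3 SD, cut at about 15% in these data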;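 further: 0% = cells with DMSO only and 100% = cells with inhibitor control FD; inhibitors lower well luminescence so higher value means more inhibition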
TTR up confirm: confirmation of human transthyretin transcription activators | shares compounds with TTR transcr act | SHSY5Y TTR promoter Gaussia luciferase, luminescence; 100% = purified Lucia enzyme wells, no cells | activation, % at 16.7 µM | 1,100 tested, under 10 active;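 active means mean activation above a set limit taken from the earlier primary screen, cut at about 11% in these data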;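 further: 0% = DMSO-treated cells and 100% = recombinant Lucia luciferase without cells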
* marks the source's active call; other numbers are inactive results. Shown is part of a subset that was picked to be rich in hits.

SMILES	TTR transcr act	others
CCCCOc1ccc(/C=C/C(=O)OCC(=O)NC(=O)NCC(C)C)cc1OCC	0
Cn1c(NC(=O)C2CC2)cc(=O)n(C)c1=O	9.9*	TTR inh HuH7=-7;TTR up confirm=0
Cc1ccc(/C(O)=C2\C(=O)C(=O)N(c3cc(C)on3)C2c2cccc(Cl)c2)cc1 (stereo not drawn)	1
Clc1ccc2c(c1)c1ccccc1n2CN1CCOCC1	22*	TTR inh HuH7=-8;TTR up confirm=0
CCOC(=O)C1=C(C)N(C[C@@H]2CC[C@@H](Cc3ccc4cc(OC)ccc4c3)O2)C(=O)NC1c1ccccc1 (stereo partly drawn)	-2
O=C(c1cc2nc(-c3ccccc3)cc(C(F)(F)F)n2n1)N1CCCC1	-1
COc1ccc(-c2nc3cc(C)c(Br)c(C)n3c2CC2CCCCC2)cc1OC	2
O=C(NCCc1ccc(C(F)(F)F)cc1)C1COc2ccccc2O1 (stereo not drawn)	0
CCOC(=O)Cc1csc(NC(=O)COc2ccc3c(c2)CCC3)n1	14*	TTR inh HuH7=-24;TTR up confirm=0
NC(=O)CC(NC(=O)Cc1ccc(Cl)cc1)c1ccc(NC2CCCCCC2)c([N+](=O)[O-])c1 (stereo not drawn)	-2
O=C(Nc1ccccc1N1CCOCC1)c1ccc2ccccc2c1	-1
Cc1nc(-c2ccc(Cl)cc2)sc1C(=O)NNC(=O)C(C)C	3
O=C(NC(=S)Nc1ccccc1Cl)c1csnn1	13*	TTR inh HuH7=-12;TTR up confirm=0
O=C(NCCCc1nc2ccccc2[nH]1)c1ccco1	2
COc1ccc(C)cc1NC(=O)C1CCC(CNc2c(N3CCOCC3)c(=O)c2=O)CC1 (stereo not drawn)	0
CCOc1cc(/C=C(\C#N)C(=O)NCC2CCCO2)ccc1O (stereo not drawn)	6
CCOC(=O)c1c(C)n(C)c2ccc(OCC(O)CN3CCCCCC3)cc12 (stereo not drawn)	-1
Cc1cc(Br)ccc1OCC(=O)NNC(=O)c1cnccn1	1
Cc1c(C#N)c2ccccc2n1CC(=O)NCCc1c[nH]c2ccccc12	0
COc1ccccc1CNC(=O)COC(=O)c1cccnc1SCC(=O)NCc1ccccc1OC	0
CC1CCc2[nH]c3ccc(C(=O)NCC4CCCO4)cc3c2C1 (stereo not drawn)	5
Cc1ccc(S(=O)(=O)N(C)C[C@@H]2Oc3ccc(NC(=O)Cn4cnnn4)cc3C(=O)N([C@@H](C)CO)C[C@H]2C)cc1	21*	TTR inh HuH7=-12;TTR up confirm=-1
Cc1ccc([C@H]2C(C(=O)O)=CC[C@@H](c3cccc(C)c3)N2S(=O)(=O)c2ccc(C)cc2)cc1	4
Oc1ccc(/C=N/NC(=S)Nc2cccnc2)cc1O	-2
Nc1nc(N)c2sc3nc(C(F)(F)F)cc(C(F)(F)F)c3c2n1	-1
SMILES	TTR transcr act	others
N#CC(OC(=O)c1ccccc1)c1cccc([N+](=O)[O-])c1 (stereo not drawn)	2
CC(O)(c1ccc(F)c(F)c1)c1nc(-c2ccc(Cl)cc2)cs1 (stereo not drawn)	0
CC1CCc2[nH]c3ccc(C(=O)N(C)CC(=O)Nc4ccccc4Br)cc3c2C1 (stereo not drawn)	31*	TTR inh HuH7=-42;TTR up confirm=0
COc1ccc(C2(C)NC(=O)N(CC(=O)Nc3ccc4c(c3)OCO4)C2=O)cc1OC (stereo not drawn)	15*	TTR inh HuH7=-12;TTR up confirm=1
Cc1cccc(CCN2CCN=C2Nc2ccccc2)c1	0
O=C1CC2(CCCC2)C(=O)N1c1ccc(S(=O)(=O)NCC2CC2)cc1Cl	8
O=[N+]([O-])c1cc(Cl)ccc1-c1nc(-c2ccncc2)no1	10*	TTR inh HuH7=-3;TTR up confirm=0
CCOCCOC(=O)COC(=O)c1ccccc1NC(=O)c1ccccc1	12*	TTR inh HuH7=-12;TTR up confirm=1
Cc1ccc(C(=O)COc2ccccc2-c2ccccc2)cc1C	1
Cc1ccc(NC(=S)Nc2cccc(-c3n[nH]c(=S)o3)c2)cc1	74*	TTR inh HuH7=1;TTR up confirm=0
C[C@H]1CN([C@@H](C)CO)S(=O)(=O)c2ccc(-c3cncnc3)cc2O[C@H]1CN(C)C(=O)NC1CCCC1	0
C/C(=N\NC(=O)Cc1cccn1C)c1ccco1	0
Cc1cccc(C)c1OCC(=O)Nc1ccncc1	-1
CN(C)C=Nc1nonc1-c1ncn[nH]1	0
O=C(O)CCc1ccc(-c2cccs2)n1NC(=O)c1ccco1	-3
Cc1c(Cl)cccc1NC(=S)NC(=O)c1ccccc1	9
CC(C)C(C)NC(=O)COc1ccc([N+](=O)[O-])cc1Cl (stereo not drawn)	0
COc1ccc(Oc2nc(OC)cc(OC)n2)cc1	0
Cc1ccc(C(=O)CNc2ccc(C)cc2C)cc1	5
COc1ccccc1CC(NC(C)=O)C(=O)NC1CCN(C(=O)Nc2ccc(F)cc2)CC1 (stereo not drawn)	1
COC(=O)c1cnn(-c2ccc(Cl)cc2)c1/C=N/NC(=S)Nc1ccccc1	-2
CCOc1ncccc1C(=O)N(CCC(C)C)c1c(N)n(Cc2ccccc2)c(=O)[nH]c1=O	17*	TTR inh HuH7=-5;TTR up confirm=0
CCOC(=O)C1CCN(C(=O)/C=C/c2ccc(OC)cc2)CC1	1
CNC(=S)NNC(=O)c1sc(-c2cc(C)on2)nc1C	14*	TTR inh HuH7=-7;TTR up confirm=-1
CCCc1c(-c2cccc(Cl)c2)ncn1Cc1ccccc1OC	-2
SMILES	TTR transcr act	others
CCOC(=O)N1CCN(C(=O)c2ccc(N3CC4CC(C3)c3cccc(=O)n3C4)c(NC(=O)c3ccc(F)cc3)c2)CC1 (stereo not drawn)	3
COc1ccc(CC(=O)c2ccc(OC)c(OC)c2)cc1	1
Cc1ccc(OCC(=O)NC(=S)Nc2cccc(NC(=O)c3ccccc3)c2)cc1	-1
COc1cc(/C=N/NC(=O)COc2c(C)cc([N+](=O)[O-])cc2C)ccc1OC(=O)c1ccccc1Br	15*	TTR inh HuH7=14;TTR up confirm=-2
CC#CCNCc1ccccc1	0
COc1ccc(N)cc1-n1c(C)ccc1C	0
CCN1C(=O)[C@H]2[C@H]3CN=C(SCc4ccc(C#N)cc4)N3[C@@](C)(C(=O)OC)[C@H]2C1=O	-1
CCOC(=O)C1CCN(C(=O)Cn2nc(C)n3nc(-c4ccc(OC)cc4)cc3c2=O)CC1	11*	TTR inh HuH7=-6;TTR up confirm=-1
Cc1cc(NC(=O)CSCC(=O)N(C)Cc2ccc(F)cc2)no1	13*	TTR inh HuH7=-11;TTR up confirm=-1
N#Cc1cccc(NC(=O)CC2CCCC2)c1	-1
CCC1(C)COC(c2ccc3c(c2)OCO3)OC1 (stereo not drawn)	4
O/N=C\c1ccc(-c2ccccc2)o1	-1
CCc1nc(N2CCN(C(C)=O)CC2)c(C#N)c2c1COC(C)(C)C2	-1
COCCCn1c(SCC(N)=O)nnc1-c1ccccc1	1
CCSc1nnc(NC(=O)c2cccc3ccccc23)s1	-1
COc1ccc(C(=O)N2CCN(C)C(C)C2)cc1OC1CCN(C(C)=O)CC1 (stereo not drawn)	0
COc1ccc(OCC(=O)NC(=O)c2ccccc2OC)c([N+](=O)[O-])c1	0
COc1ccc(C=NNC(=O)CCCC(=O)NN=Cc2ccc(OC)c(OC)c2)cc1OC	0
Cc1ccc(CN2CCN(Cc3cccc(OCCO)c3)CC2CCO)o1 (stereo not drawn)	-2
Cc1nnc(SCC(=O)NC23CC4CC(CC(C4)C2)C3)s1	2
CCN(CC)CCNS(=O)(=O)c1ccc2[nH]cc(C(=O)O)c(=O)c2c1	0
CNC(=O)CSc1nnc(-c2ccco2)n1-c1cc(C)ccc1C	0
